Screening data (PubChem BioAssay)
HT1080 IDH1KD tx: kills HT-1080 cells with IDH1 knockdown; HT-1080 IDH1 knockdown viability, ATP luminescence, 48 h; Potency, µM (top dose mostly 46.1 µM), hits mostly cytotoxic; actives 2% (n = 360,000); AID 686971
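CellTiter-Glo luminescence after 48 h compound exposure at 37 degrees C of IDH1-knockdown HT-1080 cells in 5% FBS RPMI. %Activity scaled between DMSO wells and cell-free media wells, with curves fitted and assigned curve classes.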
HepG2 tox: HepG2 cytotoxicity, counter-screen for TGF-b inhibitors | HepG2 CAGA-GFP viability, ATP luminescence, 18 h | Potency, µM (titrated, usually from 46.1 µM), hits mostly cytotoxic | actives 0.76% (n = 410,000) | AID 588856
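HepG2 CAGA-GFP cells (1000/well, DMEM with 1% FBS) received compound, then TGF-beta at 500 pg/mL final, and were incubated 18 hours at 37 degrees C. Viability was read by CellTiter-Glo luminescence. Media-only wells were set as complete cell-killing and DMSO as no toxicity.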
DT40 TDP1 CPT: DT40-hTDP1 cell growth loss with CPT | Potency, µM (top dose mostly 46.2 µM), usual class: inhibitors | chicken DT40 Tdp1-/-;hTDP1 cells + 20 nM CPT, ATP luminescence, 48 h | actives 12% (n = 420,000); further: nearly all actives have a fitted effect of over 55% in size
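Chicken DT40 Tdp1-/- cells complemented with human TDP1, 400 cells/well, exposed to compounds plus 20 nM camptothecin for at least 48 h at 37 C; viability read as ATP content by CellTiter-Glo luminescence.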
TDP1 cell noCPT: qHTS for Inhibitors of human tyrosyl-DNA phosphodiesterase 1 (TDP1): qHTS in cells in absence of CPT | DT40 Tdp1-/- hTDP1 cells, no CPT, ATP luminescence, 48 h | actives 15% (n = 420,000) | Potency, µM (highest dose often 46.2 µM), actives largely listed as inhibitors | AID 686978, 2013; further: nearly all actives have a fitted effect of over 55% in size
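A cellular qHTS used chicken DT40 cells lacking endogenous Tdp1 but carrying stably transfected human TDP1. Compounds were applied without camptothecin, and cell growth kinetics were judged by ATP-dependent luminescence after ≥48 hr.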
HT1080NT lethal: kills 2HG-producing HT-1080-NT fibrosarcoma cells | HT-1080-NT fibrosarcoma viability, CellTiter-Glo ATP luminescence, 48 h | Potency, µM (doses to about 46.1 µM), most hits filed as cytotoxic | actives 1.6% (n = 360,000);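 further: NT is the 2HG producing partner of a matched IDH1 knockdown line; nearly all actives have a fitted effect of over 55% in size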
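Toxicity toward the 2HG-producing NT line was scored as %Activity, normalised to DMSO and no-cell wells, from CellTiter-Glo luminescence after 48 hours' treatment.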
TGFb SMAD3 inh: blocks TGF-b signaling; actives 1.2% (n = 410,000); AID 588855; Potency, µM (series often up to 46.1 µM), usual class: inhibitors; HepG2 CAGA-GFP TGF-b/SMAD3 reporter, GFP fluorescence, 18 h; TGF-beta stimulated, 500 pg/mL final; further: nearly all actives have a fitted effect of over 65% in size
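TGF-beta reporter screen: HEPG2 CAGA-GFP, 1% FBS, 500 pg/mL TGF-beta final, 18 h; per-cell GFP summed per well; curves fitted and categorized by class.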
Numbers stand for hits; . = inactive; ? = inconclusive; / = no result shown; [ ] = remark or other dose. Most compounds without a hit are left out; they make up all but 17% or so of the library. The call rests on the fitted dose curve; in most records, active means well fitted curve in the direction sought with a large enough effect; inconclusive means small, poorly fitted or top-dose-only effect, or another doubt; inactive means no such curve, though single readings can be large; an effect the other way counts as inactive or inconclusive.

SMILES	HT1080 IDH1KD tx	HepG2 tox	DT40 TDP1 CPT	TDP1 cell noCPT	HT1080NT lethal	TGFb SMAD3 inh
CCc1ccc(OC(C)C(=O)N2CCC(c3nc4ccccc4s3)CC2)cc1 (configuration not stated)	/	.	18µM	16µM	/	?
Cc1cc(Br)cn2c(Cc3cccc(F)c3)c(C3CCCCC3)nc12	?	.	?	?	?	?
O=C(O)CC(c1ccc(C(F)(F)F)cc1)N1Cc2ccccc2C1=O (configuration not stated)	.	.	.	.	.	.
CCC(=O)n1nc(-c2ccc(Cl)cc2)nc1N	.	.	.	2.6µM	.	.
Cc1ccc(CNC(=O)c2sc3nc[nH]c(=O)c3c2C)cc1	/	.	.	.	/	/
O=C(O)[C@@H]1CCCN(S(=O)(=O)c2cccc3cccnc23)C1	.	.	.	.	.	.
CCC1=Nc2cc(C(=O)NCCCOC)ccc2Sc2ccccc21	1.03µM	.	1.46µM	1.16µM	0.651µM	.
O=C1C=CC(=O)N1c1ccc2c(c1)Cc1cc(F)ccc1-2	.	.	1.64µM	2.06µM	.	.
CCn1c(C)c(C)c2cc(C(=O)N3CCN(c4ccccc4)CC3)ccc21	.	.	18.4µM	?	.	?
Cc1cc(C)c(C(=O)Nn2c(C)nc3ccccc3c2=O)cc1C	.	.	?	.	.	.
c1ccc(N2CCOCC2)c(Nc2nc3ccccc3n3cnnc23)c1	.	.	21µM	16µM	.	.
CN(C)c1ccc(-c2c(-c3ccc4c(c3)OCO4)noc2-c2ccsc2)cn1	.	.	?	?	.	?
OC[C@H](S)CS	/	.	8.91µM	15.8µM	/	?
Cc1cccc(NC(=O)c2ccc(S(=O)(=O)N3CCC(C)CC3)cc2)n1	?	.	?	16µM	.	.
COc1ccc(-c2onc3ccc(C(=O)/C=C/N(C)C)cc23)cc1	.	.	13µM	21µM	.	.
COc1cccc(Cn2c(NCC(C)C)nc3c2c(=O)n(C)c(=O)n3C)c1	?	.	29.1µM	23.1µM	?	.
O=c1[nH]c2cc3c(cc2cc1CN(Cc1ccco1)C(=S)NCCCN1CCOCC1)OCCO3	.	.	?	?	.	.
COc1cccc(/C=N/NC(=S)NCCc2ccccc2)c1	?	.	?	?	.	25.1µM
CCN1CCN(C(=O)c2cnn(-c3cccc(C)c3)c2C2CCN(C(=O)OC(C)(C)C)CC2)CC1	/	.	21µM	?	/	.
COc1ccc(N(CC(=O)N2CCc3ccccc32)S(=O)(=O)c2c(C)n[nH]c2C)cc1	.	.	.	?	.	.
COC(=O)c1cc(NC(=O)Cn2ncc3c2-c2ccccc2OC3)cc(C(=O)OC)c1	/	.	.	.	/	.
COC(=O)c1ccc(COc2ccccc2/C=C(\C#N)C(=O)Nc2c(C)cccc2C)cc1	18.4µM	.	13µM	13µM	18.4µM	?
CC(C)Oc1cccc(-c2cc(C(=O)NN3CCOCC3)c3ccccc3n2)c1	.	.	15µM	10µM	.	.
Cc1ccc(C(=O)NCCC(C)C)cc1NC(=O)c1nsc2ccccc12	/	.	16µM	?	/	?
COCCN1C(=O)CCC1(C)C(=O)Nc1ccc2c(c1)OCCO2 (configuration not stated)	.	.	.	.	.	.
SMILES	HT1080 IDH1KD tx	HepG2 tox	DT40 TDP1 CPT	TDP1 cell noCPT	HT1080NT lethal	TGFb SMAD3 inh
CCOC(=O)N1CCc2c(sc(NCc3ccc(OC)c(OC)c3OC)c2C(=O)Nc2ccc(OC)cc2OC)C1	/	.	?	16µM	/	.
CC(C)Cc1nc2ccccc2n1CCc1ccccc1	.	.	23µM	?	?	.
COc1cc(C(=O)NCCc2sc(-c3cccc(F)c3)nc2C)cc(OC)c1OC	/	.	9.2µM	11.6µM	/	.
Cc1ccc(-c2cc3nc(-c4ccccc4)cc(NCCCO)n3n2)cc1	?	.	?	?	?	.
Cc1ccc(S(=O)(=O)N2CCCCC2)cc1NC(=O)c1cc2ccccc2o1	.	.	?	?	.	.
O=C(COC(=O)c1ccccc1C(=O)c1ccc(Cl)cc1)NC(c1ccccc1)c1ccccc1	.	.	12µM	15µM	.	.
CCOC(=O)C1=CCC(c2cccn2C(=O)OC(C)(C)C)N(S(=O)(=O)c2ccc(C)cc2)C1 (configuration not stated)	.	.	?	?	.	?
Cc1nc2c(ccc3nc(NC(=O)c4ccc5c(c4)OCCO5)sc32)s1	.	.	16µM	18µM	.	.
CCOC(=O)c1sc(C)c2c(=O)n(CCCN3CCOCC3)cnc12	.	.	.	.	.	.
Cc1c(Cl)cccc1NC(=O)CC(c1cccs1)N1Cc2ccccc2C1=O (configuration not stated)	/	.	16.4µM	?	/	?
FC(F)(F)c1ccccc1-c1cc(NCc2cccnc2)ncn1	/	/	.	.	/	/
CC(C)(C)C1CCc2c(sc(NC(=O)c3cccs3)c2C(=O)N2CCCCC2)C1 (configuration not stated)	?	.	?	?	.	.
CC(=O)c1ccc(OCCOc2ccc(Cl)c3cccnc23)cc1	.	.	.	.	.	.
CSc1ccccc1C(=O)Nc1c(C)cccc1C	.	.	?	.	.	.
Cc1ccc(NC(=O)CCC(=O)OCC(=O)c2ccc(Oc3ccc([N+](=O)[O-])cc3)cc2)cc1C	.	.	.	.	.	.
O=C1C[C@H]2[C@H](CO)[C@@H](OC(=O)c3ccc(-c4ccccc4)cc3)C[C@H]2O1	.	.	?	16µM	.	.
Cc1cnc(C(=O)OCC(=O)Nc2ccc(Br)c(C)c2)cn1	.	.	.	.	.	.
CSc1ccc(Cl)c(C(=O)NCCOc2cc(C(C)C)ccc2C)c1	?	.	29µM	26µM	?	.
